Laboratory results from PubChem BioAssay.
Calls of active or inactive are those of the source. Rule as the data show it, unless noted: active = inhibition above about 36%; inactive = the rest.

Legend:
[1] = test system: transactivating tegument protein VP16 (Human herpesvirus 1); assay: compounds suppressing VP16-driven luciferase signal – cell-based, luminescence, single concentration, counter-screen for SRC2 inhibitor project (AID 652007); conditions: cell-based VP16 transactivation luciferase reporter, at 8.9 µM, active compounds read high
[2] = target: Nuclear receptor coactivator 2 (Homo sapiens) (UniProt Q15596); assay: inhibition of GAL4-SRC2 driven luciferase expression – cell-based, luminescence, HEK293, triplicate, confirmation (AID 652008;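 active = mean inhibition above 46.5%, the solvent-only control mean plus 3 SD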;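 also: 0% = DMSO-treated cells and 100% = Gossypol at 36 µM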); conditions: HEK293 GAL4-SRC2 luciferase reporter, at 8.9 µM, active compounds read high
Sequence of Nuclear receptor coactivator 2 (Homo sapiens) (Q15596 whole entry, looked up, the tested form may be a part): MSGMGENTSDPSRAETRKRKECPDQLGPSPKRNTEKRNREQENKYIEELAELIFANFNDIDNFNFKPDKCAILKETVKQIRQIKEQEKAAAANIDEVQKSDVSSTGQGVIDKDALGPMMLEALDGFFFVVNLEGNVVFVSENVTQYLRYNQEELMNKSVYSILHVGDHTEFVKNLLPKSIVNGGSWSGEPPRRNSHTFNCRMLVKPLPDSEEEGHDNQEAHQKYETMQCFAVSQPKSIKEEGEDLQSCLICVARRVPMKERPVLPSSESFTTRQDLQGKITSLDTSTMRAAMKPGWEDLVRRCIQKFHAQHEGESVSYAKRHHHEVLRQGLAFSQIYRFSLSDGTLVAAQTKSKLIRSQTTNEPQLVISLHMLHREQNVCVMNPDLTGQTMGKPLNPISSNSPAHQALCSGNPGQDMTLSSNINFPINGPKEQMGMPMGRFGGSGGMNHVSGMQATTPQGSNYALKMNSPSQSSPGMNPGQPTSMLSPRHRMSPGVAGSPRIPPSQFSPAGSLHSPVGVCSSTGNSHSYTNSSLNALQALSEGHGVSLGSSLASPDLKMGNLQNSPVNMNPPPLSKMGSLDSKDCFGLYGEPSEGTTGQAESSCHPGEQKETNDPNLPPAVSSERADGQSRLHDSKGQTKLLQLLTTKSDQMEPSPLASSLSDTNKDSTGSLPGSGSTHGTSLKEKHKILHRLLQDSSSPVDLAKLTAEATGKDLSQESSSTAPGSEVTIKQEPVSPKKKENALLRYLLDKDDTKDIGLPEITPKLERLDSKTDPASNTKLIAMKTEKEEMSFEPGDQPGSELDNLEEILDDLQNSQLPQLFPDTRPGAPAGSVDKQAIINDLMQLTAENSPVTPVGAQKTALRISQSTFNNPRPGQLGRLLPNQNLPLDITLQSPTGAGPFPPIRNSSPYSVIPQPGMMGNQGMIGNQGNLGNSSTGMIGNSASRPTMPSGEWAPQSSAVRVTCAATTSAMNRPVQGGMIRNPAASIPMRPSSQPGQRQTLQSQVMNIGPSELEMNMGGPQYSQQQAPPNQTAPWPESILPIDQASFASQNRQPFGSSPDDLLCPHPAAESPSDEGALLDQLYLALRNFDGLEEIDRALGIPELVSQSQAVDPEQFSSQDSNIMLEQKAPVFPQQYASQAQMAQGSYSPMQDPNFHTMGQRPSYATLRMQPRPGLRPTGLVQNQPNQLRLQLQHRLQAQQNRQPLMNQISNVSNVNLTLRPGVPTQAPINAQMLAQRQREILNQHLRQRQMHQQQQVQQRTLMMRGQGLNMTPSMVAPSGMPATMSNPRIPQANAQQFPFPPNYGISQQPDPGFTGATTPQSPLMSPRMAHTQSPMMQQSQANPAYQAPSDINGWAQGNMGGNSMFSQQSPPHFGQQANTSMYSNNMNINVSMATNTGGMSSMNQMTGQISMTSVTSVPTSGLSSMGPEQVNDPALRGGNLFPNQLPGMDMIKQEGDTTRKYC

SMILES	inhibition [1]	inhibition [2]
COc1cccc(NC(=O)Nc2nnc(N3C(C)CCCC3C)s2)c1 (stereo unspecified)	-51.2% (inactive)	-7.93% (inactive)
COc1ccc(OC)c(NC(=O)COC(=O)CCCN=C2NS(=O)(=O)c3ccccc32)c1	-0.67% (inactive)	-10.3% (inactive)
O=C(CSc1nc2nc(-c3cccs3)cc(C(F)(F)F)c2c(=O)[nH]1)C(F)(F)F	-28.3% (inactive)	10% (inactive)
Cc1ccc(NC(=O)COC(=O)C2=NN(c3ccccc3)C(=O)CC2)c(Br)c1	-16.2% (inactive)	-37.9% (inactive)
CC1=C(C(=O)N2CCOCC2)CC(CC(=O)NCCCCc2ccccc2)C(=O)N1Cc1ccc(C(C)(C)C)cc1 (stereo unspecified)	12.6% (inactive)	2.06% (inactive)
Cc1cc(Br)ccc1NC(=O)CN(C)C(=O)C1CCN(c2ncnc3sc(C)c(C)c23)CC1	12.9% (inactive)	23% (inactive)
CCc1ccc(C(=O)Nc2nc3ccccc3[nH]2)cc1	-1% (inactive)	45.8% (inactive)
CCCOc1ccc(C(=O)C(CN2CCOCC2)c2ccccc2)cc1 (stereo unspecified)	14% (inactive)	53.9% (active)
O=C1c2ccccc2S(=O)(=O)N1Cc1nc2ccccc2s1	6.44% (inactive)	31.4% (inactive)
COc1ccc(C(=O)/C=C/Nc2ccccn2)cc1	3.41% (inactive)	30.8% (inactive)
COc1cc(/C=C/C(=O)Nc2ccc(OC)c(S(=O)(=O)N3CCOCC3)c2)ccc1OC(F)F	11% (inactive)	63.1% (active)
Cn1nnnc1Sc1ncnc2scc(-c3cccc(S(C)(=O)=O)c3)c12	21.7% (inactive)	2.26% (inactive)
Cc1cc(Cl)c(S(=O)(=O)N2CCN(c3ccccn3)CC2)cc1OCC(=O)NC1CCCCC1	10.5% (inactive)	16.3% (inactive)
c1ccc(-n2nnnc2Oc2ccc(-n3ccnc3)cc2)cc1	-16.2% (inactive)	1.01% (inactive)
Oc1ccc(N=Nc2ccc3c(c2)OCCO3)c(O)c1	-71.4% (inactive)	35.1% (inactive)
c1ccc(-c2csc3ncnc(NCc4ccccn4)c23)cc1	-7.12% (inactive)	4.33% (inactive)
O=C(CCCN1C(=O)/C(=C/c2ccccc2)SC1=S)NCCCn1ccnc1	35.9% (active)	26.1% (inactive)

SMILES	inhibition [1]	inhibition [2]
CCOC(=O)C1CCCN(C(=O)c2ccc3c(c2)N(C)C(=O)/C(=C/c2ccccc2Cl)S3)C1 (stereo unspecified)	-1.52% (inactive)	23.8% (inactive)
O=[N+]([O-])c1ccc(S(=O)(=O)c2ccccc2)nc1	51.9% (active)	36% (inactive)
O=C(c1ccc(S(=O)(=O)NCc2ccco2)cc1)N1CCN(Cc2ccc3c(c2)OCO3)CC1	-2.59% (inactive)	3.12% (inactive)
Cc1cc(C)c(C)c(N=Nc2nc3ccccc3n2C)c1C	-75.3% (inactive)	49.7% (active)
O=C(/C=C/c1cn(-c2ccccc2)nc1-c1cccnc1)c1ccco1	29.5% (inactive)	39.6% (inactive)
CCn1cc(S(=O)(=O)Nc2ccc3c(c2)OCCO3)cn1	-3.8% (inactive)	48.4% (active)
Cn1nc(C(C)(C)C)cc1C(=O)N1CCCCC1c1cc(C(=O)Nc2ccccc2Cl)no1 (stereo unspecified)	7.65% (inactive)	13.2% (inactive)
COc1cc(OC)cc(C2=Cc3ccc(OC)cc3C(CC(C)=O)N2c2ccc(C#CC3(O)CCCCC3)cc2)c1 (stereo unspecified)	-2.24% (inactive)	19.6% (inactive)
Cc1nc(=O)c(-c2ccccc2)c(C)n1-c1ccccc1Cl	-4.06% (inactive)	-36.8% (inactive)
CCCCN1C[C@@H](COCc2ccccc2)Oc2cc(F)ccc2S1(=O)=O	-1.24% (inactive)	11.9% (inactive)
C=C(C(=O)c1ccccc1)C(C)CC(=O)c1ccccc1 (stereo unspecified)	11.5% (inactive)	26.8% (inactive)
NNC(=O)COc1ccc(C(F)(F)F)cc1	-3.76% (inactive)	4.91% (inactive)
Cc1c(CCC(=O)O)c(=O)oc2cc3oc4c(c3cc12)CCCC4	49.3% (active)	69.2% (active)
CCOc1cccc(NC(=O)C2CCCN(S(=O)(=O)c3ccc(OC)cc3)C2)c1 (stereo unspecified)	-26.5% (inactive)	-6.98% (inactive)
O=C(c1ccccc1)C(CN1CCCCC1)c1ccccc1 (stereo unspecified)	29.1% (inactive)	63.6% (active)
CCOC(=O)COc1ccc(S(=O)(=O)N2CCN(c3ccc(OC)cc3)CC2)cc1	3.67% (inactive)	-1.53% (inactive)
